High-throughput results as filed in PubChem.
This is a sample that favours compounds with a hit; in the whole collection about 3.5% have one here.
TEAD-YAP block – TEAD-YAP interaction inhibition, primary screen, TEAD-YAP interaction inhibitor project, luminescence, HEK-TIYL cells. TEAD-Gal4/YAP UAS-luciferase luminescence. inhibition, % at 9.12 µM. actives 1.4% (n = 640,000). AID 1259422, 2018; in the data active means inhibition above about 32%
GPR151 ag – activators of human GPR151, primary screen, cell-based, PathHunter beta-arrestin, luminescence; actives 1% (n = 650,000); G-protein coupled receptor 151 (Homo sapiens), Q8TDV0; PathHunter beta-arrestin GPR151 cells; AID 1508602, 2020; activation, % at 11.2 µM; in the data active means activation above about 4.9%
FBW7 act – FBW7 E3 ligase activators, primary screen, biochemical, AlphaScreen, human; normalized activity (activation), % at 26.1 µM; AID 1259310, 2017; actives 0.13% (n = 650,000); AlphaScreen FBW7–phospho-cyclin E peptide binding, activator screen; in the data active means normalized activity above about 1.9%;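 further: purified mutant Fbw7 with reduced substrate affinity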
Target sequence (Q969H0 whole entry, looked up): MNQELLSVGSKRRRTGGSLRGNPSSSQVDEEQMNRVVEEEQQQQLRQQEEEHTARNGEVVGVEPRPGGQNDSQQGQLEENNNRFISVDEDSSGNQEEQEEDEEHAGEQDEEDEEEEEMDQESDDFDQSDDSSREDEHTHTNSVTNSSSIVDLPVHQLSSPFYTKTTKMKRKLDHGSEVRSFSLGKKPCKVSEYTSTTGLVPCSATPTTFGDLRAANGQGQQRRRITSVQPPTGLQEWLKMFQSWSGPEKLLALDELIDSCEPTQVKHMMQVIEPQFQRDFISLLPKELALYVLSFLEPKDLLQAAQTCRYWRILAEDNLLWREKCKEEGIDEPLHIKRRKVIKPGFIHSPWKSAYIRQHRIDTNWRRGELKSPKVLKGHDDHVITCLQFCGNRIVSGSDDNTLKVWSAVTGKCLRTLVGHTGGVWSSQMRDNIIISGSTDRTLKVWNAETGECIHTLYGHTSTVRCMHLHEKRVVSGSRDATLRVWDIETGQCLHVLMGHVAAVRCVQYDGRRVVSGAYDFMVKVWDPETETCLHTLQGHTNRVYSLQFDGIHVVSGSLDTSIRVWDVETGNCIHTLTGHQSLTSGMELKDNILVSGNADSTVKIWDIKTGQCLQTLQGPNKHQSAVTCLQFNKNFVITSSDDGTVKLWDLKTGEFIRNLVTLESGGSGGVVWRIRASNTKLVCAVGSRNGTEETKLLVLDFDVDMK
MITF inh – MITF inhibitors, primary screen, biochemical, AlphaScreen, human | AID 1259374, 2018 | Microphthalmia-associated transcription factor (Homo sapiens), O75030 | actives 0.91% (n = 650,000) | inhibition, % at 2.6 µM | AlphaScreen MITF homodimerization, bead proximity signal; in the data active means inhibition above about 50%
Large screens that a line does not name were inactive.

COc1ccc(CC(=O)Nc2cc3cc(-c4cnn(C)c4)ccc3cn2)cc1	TEAD-YAP block 72
COc1ccc(-c2nsc3c(N4CCCC4)ncnc23)cc1	TEAD-YAP block 65
c1ccc(Nc2nc(Nc3ccc(N4CCOCC4)cc3)c3ncn(-c4ccsc4)c3n2)cc1	TEAD-YAP block 39
Brc1cccc(-c2nc(-c3ccccn3)no2)c1	TEAD-YAP block 73
COc1cccc(-n2cc(C(=O)Nc3ccccc3Cl)c3ccccc3c2=O)c1	none
Cc1cc(C)nc(SCC(=O)Oc2ccc3ccc(=O)oc3c2)n1	none
CC(NC(=O)C1CCN(Cc2ccccc2O)CC1)c1ccccc1 (stereo not given)	none
CC(=O)Nc1ccc(Nc2nc(Nc3nc4ccccc4n3C)nc3c2ncn3-c2ccccc2)cc1	TEAD-YAP block 32.2
CN(C)c1ccc(-c2nc3cc(N)ccc3o2)cc1	TEAD-YAP block 79
CC1CCN(C(=O)Cn2cnc3c(nnn3Cc3ccccc3)c2=O)CC1	none
COc1cccc(/C=N/NC(=O)c2cc(C(C)C)[nH]n2)c1O	TEAD-YAP block 49
Cc1cnc(CNc2cc(-c3ccccc3F)nc(-c3cccnc3)n2)nc1	TEAD-YAP block 43
CCCc1cc(C(=O)Nc2cccc(O)c2)no1	TEAD-YAP block 74.4
CS(=O)(=O)c1cnc(-c2ccccn2)nc1-c1ccc(C(F)(F)F)cc1	none
CCCCOC(=O)c1cccc(NC(=O)COc2ccc(Cl)cc2Cl)c1	TEAD-YAP block 57
Cc1ccc(-c2nnc(Nc3ccccc3)c3ccccc23)cc1S(=O)(=O)N1CCOCC1	none
COc1ccc(C(=O)OCc2cccc([N+](=O)[O-])c2)cc1	none
Cc1ccc(/C=C/C(=O)Nc2ccc(Cl)c(Cl)c2)o1	none
COc1ccc(-c2csc(NC(=O)c3csc(C)c3)n2)cc1	none
NCCOc1cc(-c2cn[nH]c2)ccc1NC(=O)C1COc2ccccc2C1 (stereo not given)	TEAD-YAP block 41
Cn1c(Nc2nc(NCCCN3CCCC3=O)c3ncn(-c4ccccc4)c3n2)nc2ccccc21	TEAD-YAP block 39.4
COc1ccc2c(c1)OCC(Cc1ccc(OC)c(OC)c1)C2=O (stereo not given)	TEAD-YAP block 47.8
CCC(C)c1ccc(OCCCNCCO)cc1 (stereo not given)	TEAD-YAP block 40
O=C(Nc1ccc(-c2cn[nH]n2)cc1)C1COc2ccc(Cl)cc2C1 (stereo not given)	none
CC1=Nc2cc(C(=O)NCCN(C)C)ccc2Sc2ccc(Cl)cc21	TEAD-YAP block 56
CC(C)C1C2CCCCC2=NN1C(=O)/C=C/C(=O)O (stereo not given)	none
CCOc1ccc(CCNC(=O)Nc2ccc(F)cc2)cc1OCC	none
COc1cccc(NC(=O)c2ccc(NC(C)=O)cc2)c1	none
CC(C)(C)c1ccc(C(=O)N2CCCCCC2=O)cc1	TEAD-YAP block 55
O=C(CNCc1ccccc1)Nc1ccc(C(=O)N2CCCC2)cc1	TEAD-YAP block 44
CC(C)C(CO)Nc1nccn2c(-c3cccc(NS(C)(=O)=O)c3)cnc12 (stereo not given)	TEAD-YAP block 55
Cn1cc(CN2CCN3C(=O)[C@@H]4CCCN4C(=O)[C@H]3C2)c(-c2ccccc2)n1	none
CCOC(=O)c1ccc(NC(=O)N2CCCC(c3ncncc3S(C)(=O)=O)C2)cc1 (stereo not given)	none
O=C(Cc1cn(-c2ccc(Nc3ccc(-n4ccnc4)cc3)nn2)c2ccccc12)NCCc1ccc(O)cc1	none
O=C(Nc1nc2ccccc2s1)c1ccc(C(=O)c2ccccc2)cc1	none
Cc1cc2c(cc1C)NC(c1cc3c(cc1[N+](=O)[O-])OCO3)C1=C(CC(C)(C)CC1=O)N2 (stereo not given)	TEAD-YAP block 71.9
Cc1ccc(S(=O)(=O)N2c3ccc(C)cc3-c3ccccc3S2(=O)=O)cc1	TEAD-YAP block 50.4
COc1cc(-c2nc(Nc3ccc(C)cc3)c3ccccc3n2)cc(OC)c1OC	TEAD-YAP block 55
O=C(O)c1cc(-c2ccc(O)c(O)c2)nc2n[nH]c(-c3ccccc3)c12	MITF inh 81.3
CCOc1ccc(N2C(=O)CC(NCCc3ccc(OCC)c(OCC)c3)C2=O)cc1 (stereo not given)	none
CCc1cccc(N2C(=O)Nc3ccccc3N2O)c1	none
CCOC(=O)CSc1nc2c(sc(=S)n2-c2ccccc2OC)c(=O)n1-c1ccccc1	none
CCC(=O)NC(c1nnc2n1CCN(Cc1ccc(OC)c(C)c1)CC2)C(C)C (stereo not given)	none
CCNC(=O)C(=O)Nc1nc(-c2ccccc2)cs1	none
COc1ccc(CC(=O)N2CC(=O)Nc3ccccc32)cc1OC	none
CCCCCn1c(=O)[nH]c2ccccc21	none
COc1ccc(NC(=O)CCS(=O)(=O)c2ccc3c(c2)SCC(=O)N3)cc1OC	none
COc1ccccc1CCNC(=O)C1CC12CCN(C1CCC1)CC2 (stereo not given)	none
COc1ccc(-n2ncc3c(Nc4cccc(F)c4)ncnc32)cc1	TEAD-YAP block 39
CC(=O)c1ccc(NC(=O)CSc2ncnc3c2cnn3-c2ccc(C)cc2)cc1	none
OCCNCCNc1ncnc2c1cnn2-c1cccc(Cl)c1	none
Cc1ncn(-c2ccc(Nc3ncc4cccc(N5CCOCC5)c4n3)cc2)n1	TEAD-YAP block 48
OCCNc1nc(N2CCCC2CO)nc2c1ncn2-c1ccccc1 (stereo not given)	TEAD-YAP block 55
CN(Cc1ccccc1)C(=O)c1cc(COc2cccc3cnccc23)on1	TEAD-YAP block 33
OCCNc1ncnc2nc(N3CCN(Cc4ccc5c(c4)OCO5)CC3)[nH]c12	none
COc1ccccc1N1CCN(Cc2cc(COC(C)C)c3cccnc3c2O)CC1	TEAD-YAP block 35, MITF inh 82
COC(=O)c1ccc(Nc2cc(C)nc3c(C)cc(C)cc23)cc1	TEAD-YAP block 49
Cc1ccc(-c2cn3c(n2)sc2cc(C)ccc23)cc1	TEAD-YAP block 78
CCCCCCC1CCC(C(=O)Nn2c(-c3ccc(C)c(C)c3)nc3ccccc3c2=O)CC1 (stereo not given)	none
Nc1cc2c3c(c1)C(c1ccccc1)CCN3CCC2c1ccccc1 (stereo not given)	FBW7 act 6.3
CC1=C(C(=O)OC(C)C)C(c2cccs2)C2=C(CC(c3cccs3)CC2=O)N1 (stereo not given)	TEAD-YAP block 37.2
Cc1ncn(-c2ccc(Nc3ncc4cccc(C)c4n3)cc2)n1	none
CN(C)C(CNC(=O)c1cc(F)cc(F)c1)c1ccccc1 (stereo not given)	none
C=CCn1c(C)cc(C(=O)CSc2nnc(N)s2)c1C	TEAD-YAP block 39
COCCCNc1nc2nonc2nc1NCCCSC	none
CC1=CC(C)(C)N2C(=O)C(=O)c3cc(O)cc1c32	TEAD-YAP block 54
CCN(C(=O)c1cnc(N2CCN(c3ccccc3OC)CC2)c2ccccc12)c1cccc(C(F)(F)F)c1	none
CN(C)c1cccc(Nc2nc(NCc3ccccc3)c3[nH]cnc3n2)c1	FBW7 act 2.4
CCOc1cc(C(NC(C)=O)c2cc([N+](=O)[O-])c3cccnc3c2O)ccc1O (stereo not given)	MITF inh 85
